Tau fibril ThT: blocks human tau fibril formation measured by thioflavin T; P10636; recombinant tau K18 P301L, heparin-induced fibrillization, ThT fluorescence; Potency, µM (titrated, usually from 57.4 µM), hits mostly inhibitors; hit rate 2.1% among 270,000; also: nearly all actives have a fitted effect of over 55% in size
Target sequence (P10636 561-689 P618L limits assumed): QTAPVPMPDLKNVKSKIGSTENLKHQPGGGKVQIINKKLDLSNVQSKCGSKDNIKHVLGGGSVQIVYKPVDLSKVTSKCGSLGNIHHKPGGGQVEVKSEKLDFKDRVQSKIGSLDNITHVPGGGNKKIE
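ThT emission at 510 nm, taken 1 hr after adding 30 uM dye, quantifies aggregates formed when 20 uM heparin acts on human tau K18 P301L for 6 hr at 37 C.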
GoLoco inh red: blocks human Gai1 binding to RGS12 GoLoco peptide, red readout. P63096. Gai1:RGS12 GoLoco peptide FP, rhodamine, 10 min. Potency, µM (titrated, usually from 61.6 µM), hits mostly inhibitors. hit rate 0.44% among 230,000. AID 880; active = well fitted inhibition curve with a large enough effect, not every such curve was filed as active; inactive = no such curve, though single readings can be large or run the other way; also: nearly all actives have a fitted effect of over 30% in size
Target sequence (P63096 whole entry, looked up): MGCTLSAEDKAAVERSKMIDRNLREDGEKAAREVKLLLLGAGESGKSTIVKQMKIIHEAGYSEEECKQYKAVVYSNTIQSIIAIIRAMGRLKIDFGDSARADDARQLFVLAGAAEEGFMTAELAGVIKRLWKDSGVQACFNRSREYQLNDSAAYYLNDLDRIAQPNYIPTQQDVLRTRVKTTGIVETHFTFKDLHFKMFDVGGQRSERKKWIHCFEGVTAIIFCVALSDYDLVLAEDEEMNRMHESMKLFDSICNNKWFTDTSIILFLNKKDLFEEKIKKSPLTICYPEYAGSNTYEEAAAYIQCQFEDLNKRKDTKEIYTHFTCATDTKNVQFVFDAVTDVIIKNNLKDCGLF
TRb SRC2 PPI: inhibitors of human thyroid hormone receptor beta-SRC2 interaction | P10828 | TRbeta-SRC2 peptide binding, fluorescence polarization; receptor liganded with 1 µM T3 | Potency, µM (highest dose often 106 µM), most hits filed as inhibitors | hit rate 0.065% among 280,000 | AID 1469; also: nearly all actives have a fitted effect of over 50% in size
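Human TRb ligand-binding domain (0.6 uM) is mixed with 20 nM Texas Red SRC2 peptide and 1 uM T3; after compound addition and 5 hr at ambient temperature, polarization is measured and normalized to unbound and bound controls.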
Tau FP inhib: inhibitors of human tau fibril formation; P10636; K18 P301L tau heparin fibrillization, Alexa594 FP, 6 h; Potency, µM (series often up to 57.7 µM), hits mostly inhibitors; hit rate 0.39% among 280,000; AID 1468; also: nearly all actives have a fitted effect of over 55% in size
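Human tau K18 […] P301L fragment, 15 uM unlabeled plus 0.24 uM Alexa 594-labeled tau (final), with compound and 20 uM heparin in 100 mM sodium acetate pH 7; 6 hr at 37 C, then Alexa 594 FP read.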
TexasRed fluor: Texas Red fluorescence interference in TRb-SRC2 counter-screen | TRb/SRC2 Texas Red total fluorescence interference | Potency, µM (highest dose often 106 µM) | hit rate 0.29% among 280,000 | AID 1479; active = well fitted curve in either direction with a large enough effect; inconclusive = small, poorly fitted or top-dose-only effect
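Human TRβ ligand-binding domain (0.6 uM) and Texas Red SRC2 peptide (20 nM) in Tris buffer with 1 uM T3 and 5% DMSO were incubated with pinned compound for 5 hr at ambient temperature. Total fluorescence was computed as S + 2P (555/632 nm).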
Tau fluor cs: counter-screen for tau fibril formation inhibitors; tau K18 P301L (four-repeat tau fragment) Alexa594 fluorescence, heparin fibrillization; Potency, µM (series often up to 57.7 µM); hit rate 0.93% among 280,000; AID 1463; also: nearly all actives have a fitted effect of over 55% in size
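Human K18 P301L tau (15 uM unlabeled plus 0.24 uM Alexa 594-labeled, final) in 100 mM sodium acetate pH 7 was mixed with compound and 20 uM heparin and incubated 6 hr at 37 C.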
Of the large screens only hits and unclear results are named; the others gave an inactive call; ! = repeats disagree; [ ] = another dose, or the depositor's remark. An excerpt weighted towards active compounds, which were near 3.1% of everything screened. Unless noted, calls follow the shape of the dose curve; as a rule, active = well fitted curve in the direction sought with a large enough effect; inconclusive = small, poorly fitted or top-dose-only effect, or another doubt; inactive = no such curve, though single readings can be large; an effect the other way counts as inactive or inconclusive.

Cc1ccc(C)c2ccccc12	none (no result: Tau fibril ThT, GoLoco inh red, Tau FP inhib, Tau fluor cs)
CCc1ccc(NC(=O)CN2CC(c3ccccc3)CC2=O)cc1 (stereo not drawn)	none
C[C@@H]1CC([C@H](O)CC2CC(=O)NC(=O)C2)C(=O)[C@@H](C)C1 (stereo partly drawn)	none
N#CCCn1cc(C(=O)NCc2ccccc2)c(-c2ccc3c(c2)OCCO3)n1	none
CC(C)C12CN3CC(C(C)C)(CN(C1)C3c1ccccn1)C2=O (stereo not drawn)	none (no result: GoLoco inh red)
CC1(C)C(O)CC(O)[C@]2(C)C1CC(O)[C@]1(C)C2CC[C@@]2(C)C(c3ccoc3)CC3OC312 (stereo partly drawn)	none
O=C(CSc1ncnc2c1nnn2-c1ccc(F)cc1)NCC1CCCO1 (stereo not drawn)	Tau fibril ThT inconclusive
O=C(O)c1ccccc1-c1c2cc(Br)c(=O)cc-2oc2[c]([Hg])c(O)c(Br)cc12	Tau fibril ThT inconclusive, GoLoco inh red 1.1µM, TRb SRC2 PPI 20µM!, Tau FP inhib inconclusive, TexasRed fluor 45µM[fluorescent], Tau fluor cs inconclusive
OC12ONC(c3ccccn3)C1N1CCC2CC1 (stereo not drawn)	Tau fibril ThT 13µM, Tau FP inhib inconclusive
CC(=O)C(Sc1ncnc2c1nnn2-c1ccc(F)cc1)C(=O)N(C)C (stereo not drawn)	Tau fibril ThT 14µM, Tau FP inhib inconclusive
CCn1nc(-c2cccs2)nc2c(=O)n(C)c(=O)nc1-2	Tau fibril ThT 18µM, TRb SRC2 PPI inconclusive, Tau FP inhib inconclusive
COc1cc(/C=C/[N+](=O)[O-])ccc1O	Tau fibril ThT inconclusive
COc1c(CC=C(C)C)c2c(c3oc(=O)c(-c4ccc(O)cc4)c(O)c13)C=CC(C)(C)O2	none
Cc1cc(C)cc(N2C(=O)/C(=C\c3ccc(N4CCN(C)CC4)o3)C(=O)NC2=S)c1	Tau fibril ThT inconclusive
S=c1[nH]nc(-c2ccc3ccccc3n2)n1-c1ccc2c(c1)OCCO2	Tau fibril ThT inconclusive
O=C1NC(=S)N(Cc2ccco2)C(=O)/C1=C\c1cccs1	Tau fibril ThT 13µM, TRb SRC2 PPI inconclusive, Tau FP inhib inconclusive, TexasRed fluor inconclusive, Tau fluor cs inconclusive
Cc1ccccc1C(=O)Nc1sc2c(c1C(=O)O)CCC(C(C)(C)C)C2 (stereo not drawn)	Tau fibril ThT 20µM, Tau fluor cs inconclusive (no result: GoLoco inh red)
c1ccc2c(c1)Nc1ccccc1S2	Tau fibril ThT inconclusive, Tau fluor cs 16µM[quencher]
CC(C)CCCC1(C)C=Cc2c(O)c3c(c(CCC(C)C)c2O1)OC12C(CC4CC1C(C)(C)OC2(CCC(C)C(=O)O)C4O)C3=O (stereo not drawn)	Tau fibril ThT inconclusive
CCN(CC)c1ccc(/C=C/[N+](=O)[O-])cc1	Tau fibril ThT 16µM, Tau fluor cs inconclusive
C=CC1CN2CCC1CC2C(OC(=O)OCC)c1ccnc2ccc(OC)cc12 (stereo not drawn)	none
O=C(c1cccc2ccccc12)C1CCCN(C2CCC2)C1 (stereo not drawn)	none
CC(C)=CCCC1(C)C=Cc2c(O)c3c(c(CC=C(C)C)c2O1)OC12C(=CC4CC1C(C)(C)OC2(C/C=C(/C)C(=O)O)C4=O)C3=O (stereo not drawn)	Tau fibril ThT 22µM, Tau FP inhib inconclusive
CC(C)=CCCC1(C)C=Cc2c(O)c3c(c(CC=C(C)C)c2O1)OC12C(=CC4CC1C(C)(C)OC2(C/C=C(/C)C(=O)O)C4O)C3=O (stereo not drawn)	Tau fibril ThT 18µM, Tau FP inhib inconclusive
Oc1c(Br)cc(Br)cc1Oc1ccc(Br)cc1Br	Tau fibril ThT 32µM, Tau FP inhib inconclusive, Tau fluor cs inconclusive
Cc1ccc(N2C(=O)/C(=C/c3ccc(CN(CCC#N)S(C)(=O)=O)o3)C(=O)NC2=S)cc1	Tau fibril ThT 22µM, Tau FP inhib inconclusive
COc1nn(CSP(=S)(OC)OC)c(=O)s1	none (no result: Tau fibril ThT, GoLoco inh red, Tau FP inhib, Tau fluor cs)
CC(=O)OC1CC[C@@]2(C)C3CC[C@]4(C)C(=O)CCC4C3CC[C@H]2C1 (stereo partly drawn)	Tau fibril ThT inconclusive
CSC(=S)NCc1c[nH]c2ccccc12	Tau fluor cs inconclusive

From PubChem BioAssay
